PubChem BioAssay AID1454 (National Center for Advancing Translational Sciences (NCATS), 2008)
Hit rate of the full screen: of about 130,000 compounds, about 550 (0.42%) were called active. Another 4% or so got no clear call; they are omitted. The call rests on the fitted dose curve; in most records, active means well fitted inhibition curve with a large enough effect; inconclusive means small, poorly fitted or top-dose-only effect, or effect the other way; inactive means flat fitted curve, though single readings scatter. Only a selection was taken, and actives are over-represented in it overall.

Assay: qHTS Assay for Inhibitors of the ERK Signaling Pathway using a Homogeneous Screening Assay; Stimulation with EGF; further: nearly all actives have a fitted effect of over 55% in size
Details: HEK293-V1b, EGF-stimulated phospho-ERK AlphaScreen; series mostly up to 11.5 µM; activity change, negative = inhibition: at the top concentration
Source text: NIH Chemical Genomics Center [NCGC]
NIH Molecular Libraries Screening Centers Network [MLSCN]
Assay Submitter (PI): Dr. Wei Zheng, NCGC/NIH
The Ras/extracellular-signal-regulated kinase (ERK) mitogen activated protein (MAP) kinase signaling pathway (ERK1/2 cascade) plays a key role in transmitting signals from the cell surface to the nucleus (Nishida and Gotoh 1993; Chang and Karin, 2001). The cascade is initiated by the small G-protein Ras, which recruits Raf from the cytosol, where activation occurs. Alternatively, this pathway can be activated by elevating intracellular cAMP, or by activation of a receptor tyrosine kinase as epidermal growth factor receptor.
Activation of the ERK pathway is essential in increased cell division and cell survival. Sustained and constitutive activation of the ERK pathway, however, has been linked to uncontrolled cell proliferation, increased cell survival, and tumor progression. Thus, the ERK has been as an attractive target for cancer chemotherapy in the past few years (Sebolt-Leopold and Herrera, 2004). Given its physiological and pathological importance, assessment of ERK phosphorylation has been broadly performed in both basic research and drug discovery. Most assays for the measurement of ERK phosphorylation use the antibody-based detection methods, such as western blot and ELISA. These assays require multiple reagent additions with cell wash steps and are not suitable for high throughout screening.
The current cell-based ERK phosphorylation assay was performed using AlphaScreen platform. AlphaScreen is a two bead-based proximity-dependent chemical energy transfer luminescent assay platform. The assay reagents (ERK SureFire(TM) kit) were supplied from TGR BioSciences (Australia). In the presence of specific antibodies, phosphorylated ERK will bring "donor" and "acceptor" beads to a proximity range (<200 nm), and subsequently lead a chemical luminescent reaction upon exciting donor beads with 680 nm laser. To exclude the assay-related false positives, we used a biotinylated rabbit IgG to perform counter-screen. The biotinylated antibody mimics the phosphorylated ERK1/2 for bringing streptavidin coated beads and protein-A coated beads to a proximity range for the AlphaScreen detection.
NCGC Assay Protocol Summary:
HEK293 cells stably expressing type-1 vasopressin receptor (V1b) were maintained in DMEM medium (Invitrogen, Carlsbad, CA) at 37C under a humidified atmosphere containing 5% CO2 and 95% air. The medium contained 10% FBS, 2 mM L-glutamine, non-essential amino acid, pyruvate and 50 U/ml penicillin and 50 ug/ml streptomycin (Invitrogen). The aliquots of frozen cells were stored at -135C and used for the compound screening. All compounds were screened as titrations from 0.6 nM to 46 uM final concentration. Epidermal growth factor (EGF) was used to stimulate the ERK phosphorylation pathway. The ERK phosphorylation in cells was determined using an AlphaScreen assay kit provided by […]. Data were normalized to the controls for basal activity (DMSO only) and 100% activation (25 nM EGF). AC50 values were determined from concentration-response data modeled with the standard Hill equation.
(1) Seed 4 ul/well of resuspended frozen HEK293 cells containing 2000 cells in white 1536-well plates for overnight with 1% FBS at 37C under a humidified atmosphere containing 5% CO2 and 95% air.
(2) Add 23 nL compounds in DMSO solution. The final titration was 0.6 nM to 46 uM.
(3) Incubate at 37C for 30 min.
(4) Dispense 0.5uL EGF (25 nM in final)
(5) Incubate at 37C for 5 min.
(6) Dispense 0.5uL of 1:2 diluted 5x lysis buffer.
(7) Incubate at 37C for 10 min.
(8) Dispense 1.5uL of mixture of activation buffer and reaction buffer with AlphaScreen beads (streptavidin donor beads and protein-A acceptor beads, 10 ng/well for each).
(9) Incubate at room temperature for 5 hr.
(10) Detect the assay plate in an EnVision plate reader (PerkinElmer) using the AlphaScreen detection mode.
[…]
Potency means the concentration at half of the fitted maximal effect.

Activity change, negative = inhibition, inactive:
Cc1nn(CCOc2ccc(Br)cc2)c(C)c1[N+](=O)[O-] -8.51%, CC(C)NC(=O)NC(=O)CSc1nnc(-c2ccccc2F)n1N 3.58%, CCN(CC)CCCSc1nc2ccccc2s1 -6.48%, Cc1cc(C)nc(NC(=O)/C=C/c2ccc(Cl)cc2)n1 -5.42% [at 57.5 µM], CC(C)=NN1C(=O)c2ccccc2NC1(C)C -17.9% [at 57.5 µM], O=C(COC(=O)c1ccc(S(=O)(=O)Nc2ccccc2)cc1)NCC1CCCO1 (stereo unspecified) 12.7% [at 57.5 µM], COC(=O)c1cc(S(=O)(=O)N2CCC(C(N)=O)CC2)oc1C -0.656% [at 57.5 µM], C/C(=N/NC(=O)c1ccn(C)n1)c1ccncc1 5.86% [at 57.5 µM], O=C(CC(=O)N/N=C\c1ccc(F)cc1)NCCc1ccccc1 -8.99%, O=C(/C=C/c1ccccc1)Oc1coc(CSc2ncccn2)cc1=O 2.15%, COCCCNC(=S)N(Cc1ccccc1)Cc1ccc(F)cc1 0.532%, CCOc1ccc(/C=C(/NC(=O)c2ccccc2)C(=O)NCCC(=O)O)cc1 -5.71%, Cc1ccc(C(=O)Nc2nc(N)n(-c3ccccc3)n2)cc1 3.9% [at 57.5 µM], CSc1ccc(/C=N\NC(=O)CC(=O)NC(C)C)cc1 -17.2%, O=C(NNC(=O)c1ccc(Cl)cc1Cl)c1cccs1 4.42%, O=C(CN1CCN(c2ccc(Cl)cc2)CC1)NCc1cccs1 -13.5%, Cc1ccc(/C=N/NC(=S)Nc2cccc(S(=O)(=O)N(C)C)c2)o1 7.91% [at 57.5 µM], CCN1CCN(C(=O)c2ccc(CN(c3ccc(C)c(C)c3)S(C)(=O)=O)cc2)CC1 -11.4%, O=C(O)c1ccc(/C=N/Nc2nc(N3CCCCC3)nc(N3CCCCC3)n2)cc1 -5.89% [at 57.5 µM], COc1ccc(OCC(O)CNCCNc2nccc(C(F)(F)F)n2)cc1 (stereo unspecified) 2.31% [at 57.5 µM], CN(CCOc1ccccc1)Cc1nc2cc(Cl)ccc2c(=O)[nH]1 3.35%, O=S(=O)(c1cccc(-c2nnc3n2CCCCC3)c1)N1CCOCC1 4.68% [at 57.5 µM], Cn1c(SCC(=O)N2CCOCC2)nnc1-c1ccc2ncccc2c1 1.18% [at 57.5 µM], Oc1oc(-c2ccccc2Br)nc1/C=N/c1ccccn1 11%, CC(C)N(Cc1nc(-c2ccc3c(c2)OCO3)no1)CC1CCC(=O)N1 (stereo unspecified) 4.58%, COc1ccc(NC(=S)NCCN2CCC(C)CC2)cc1 23.5%, CN(C)/C=C(/C(=O)c1ccc(F)cc1)S(=O)(=O)c1ccc(F)cc1 -14.3%, COCCNc1nc2nonc2nc1N1CCCC1c1nccs1 (stereo unspecified) -14.3%, OCC1(Cc2ccccc2C(F)(F)F)CCN(Cc2ccncc2)CC1 -17.7% [at 57.5 µM], O=C(CN1CCCC1)N1CCN(c2ccccc2)CC1 5.85%, O=C(NCCc1ccccn1)c1cccnc1Oc1ccc(Cl)cc1 0.556% [at 57.5 µM], COc1cccc(CNC(=O)CCC2CCCN(C(=O)c3ccoc3C)C2)c1 (stereo unspecified) -3.88%, Cc1cc(=O)[nH]c(S)c1C#N -5.86% [at 57.5 µM], CCNC(=O)c1ccc(OCC(=O)Nc2ccc(F)cc2)c(OC)c1 -6.79% [at 57.5 µM], NS(=O)(=O)c1ccc(CCNC(=O)c2ccc(Cl)cc2[N+](=O)[O-])cc1 -7.68%, COc1ccc(CN(C)C(=S)Nc2ccc(Cl)cc2Cl)cc1 -4.17%, CCOC(=O)N1CCN(CC(=O)Nc2ccc(F)cc2)CC1 11.2%, CSc1ccccc1C(=O)NCc1ccccc1 -3.76%, CN(Cc1nc(-c2cnccn2)no1)Cc1n[nH]c2c1CCCCC2 3.06% [at 57.5 µM], O=C(CCNc1n[nH]c(=O)[nH]c1=O)N/N=C\c1ccc(Br)cc1 4.1% [at 57.5 µM], CN(C)c1ccc(/C=N/NC(=O)C(O)c2ccc(Br)cc2)cc1 (stereo unspecified) 13.4%, COc1ccc(NC(=S)NCCNC(C)=O)cc1 -28.6%, CCn1c(SCc2cc(=O)n3ccsc3n2)nc2ccccc21 1.03%, CN(Cc1cc2cc(F)ccc2[nH]1)Cc1nc(-c2cnccn2)no1 -6.42%, C=CCOc1c(CNn2cn[nH]c2=S)cccc1OC 1.88%, O=C(NC1(C(F)(F)F)NC(=O)N(C2CCCCC2)C1=O)c1ccco1 (stereo unspecified) -9.23%, O=C(CNC(=O)COc1ccccc1)NCCc1ccccn1 -0.794%, Cc1ccc(S(=O)(=O)N2CCN(C(=O)COC(=O)c3c(C)noc3C)CC2)c(C)c1 -0.545% [at 57.5 µM], Oc1ccc(-c2nnc(Nc3ccccc3)c3ccccc23)cc1 -5.01% [at 57.5 µM], CCOc1ccccc1N1CN(Cc2ccccc2)CNC1=S 1.39% [at 57.5 µM], CCCC(=O)Nc1nnc(-c2ccccc2)o1 -5.39% [at 57.5 µM]

Potency, active:
COc1ccc(NC(=S)NCC2CCN(c3ccc(OC)cc3)C2)cc1 (stereo unspecified) 25.1 µM, O=C(Nc1ccccc1Cl)/C(Cl)=C(\Cl)S(=O)c1ccccc1 (stereo unspecified) 31.6 µM, COc1ccc(N2CCC(CNC(=S)Nc3c(C)cccc3C)C2)cc1 (stereo unspecified) 12.6 µM, Cc1cc(C)nc(S/C=C/C(=O)c2ccccc2)n1 22.4 µM, N#C/C(=C\C1=C(N2CCOCC2)C(=C\c2ccccc2)/CC1)C(=O)Nc1ccccc1F 7.08 µM
